Target: VN1R2
Experiment: pooled miR-30 sensor sort-seq; sequence = guide strand
Details: shRNA

| Sequence | sensor-assay potency score (higher = more potent) |
| --- | --- |
| TTTACTTTCATCTCTGCCCACC | -1.01 |
| TAGTGCAGCAGTGTTCACTAGC | -0.0087 |
| TAAACGTAGGTGATGAAGGAAA | -0.975 |
| TAACATAATGCAAAGGTGCTCA | -0.437 |

Target: VNN1
Experiment: as above
Details: shRNA

| Sequence | sensor-assay potency score (higher = more potent) |
| --- | --- |
| TTTCACTCAGCAACACCTCAGG | -0.729 |
| TTAGCATTATTATTCTTGCTTG | -0.677 |
| TTCTCAGACATTTTGTAGCTTA | 0.132 |
| TTACTGTTAAGACAGGTCCGGA | -1.14 |
| TTATTATTCTTGCTTGTGCTGT | -0.405 |
| TAGAGGATAATATTAACCCGGA | -0.217 |
| TTTCAAACCTGGTAGAAGCTGT | 0.475 |
| TTGACACCTGAAATTCTCCAGG | -0.925 |
| TATCATAATGAAATGCTCTTGA | 0.667 |
| TATGGGTAGAGAGAGTCCCTGT | -0.516 |
| TTAAATGACAGCAGAGATCTTT | 0.464 |
| TTTGCCACAACATAGATAGAGT | -0.809 |

Reference: the OligoGym collection
